D2 ag-1: Beta-Arrestin HTS for Positive Allosteric Modulators of the Human D2 Dopamine Receptor: Agonists; DiscoveRx PathHunter D2 beta-arrestin, luminescence, 90 min; 100% = 57 uM dopamine signal; D(2) dopamine receptor (Homo sapiens), P14416; activation, % (test concentration not listed); hit rate 0.084% among 360,000; AID 624465, 2012; in the data active = activation above about 40%
Target sequence (P14416 whole entry, looked up): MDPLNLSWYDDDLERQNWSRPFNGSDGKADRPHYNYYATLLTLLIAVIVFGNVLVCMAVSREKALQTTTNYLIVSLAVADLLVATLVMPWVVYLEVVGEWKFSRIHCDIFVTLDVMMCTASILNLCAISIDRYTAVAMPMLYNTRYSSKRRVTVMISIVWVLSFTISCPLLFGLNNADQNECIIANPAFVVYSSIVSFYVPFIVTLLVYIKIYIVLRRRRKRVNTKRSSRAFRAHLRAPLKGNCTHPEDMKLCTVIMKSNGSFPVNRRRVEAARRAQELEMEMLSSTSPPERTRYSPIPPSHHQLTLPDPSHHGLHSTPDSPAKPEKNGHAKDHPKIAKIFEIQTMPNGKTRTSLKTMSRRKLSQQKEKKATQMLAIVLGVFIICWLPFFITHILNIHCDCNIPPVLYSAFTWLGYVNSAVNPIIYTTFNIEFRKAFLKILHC
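DiscoveRx PathHunter D2 beta-arrestin cells (2,100/well) attached overnight, then compound-stimulated 90 min at 37 C in HBSS/10 mM HEPES/0.1% Tween-20 buffer; beta-galactosidase complementation read by luminescence after 1 h at ambient temperature. Dopamine 57 uM final (EC100) as control.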
D2 antag: HTS Assay for Allosteric Antagonists of the Human D2 Dopamine Receptor: Primary Screen for Antagonists; inhibition, % at 10 µM; AID 485344, 2010; hit rate 2% among 340,000; HEK293 TREx D2 cells, calcium flux, dopamine EC80; in the data active = inhibition above about 30%; inactive = below that, where a call was filed; note: 0% is about no effect
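Overnight-induced (tetracycline, 30 C) HEK293 T-REx cells carrying force-coupled D2 receive a no-wash calcium dye, then compound, then EC80 dopamine at 180 s; signals are read kinetically throughout.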
D2 ag-2: HTS Assay for Allosteric Agonists of the Human D2 Dopamine Receptor: Primary Screen for Agonists. D(2) dopamine receptor (Homo sapiens), P14416. hit rate 0.53% among 340,000. activation, % at 2 µM. HEK293 T-REx D2 cells, calcium flux agonist mode;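 active = activation over 3 SD above normal in the single-dose calcium agonist read, cut at about 30% in these data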; note: 0% is about no effect
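Calcium-flux readout, 1 cycle/sec over 180 s following compound pin transfer, in inducible HEK293 Trex D2 cells (force-coupled); dopamine controls included. Positive calcium responses during this window marked compounds as potential agonists.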
D2 PAM-1: HTS Assay for Positive Allosteric Modulators of the Human D2 Dopamine Receptor: Primary Screen for Potentiators | HEK293 T-REx D2, calcium flux, EC20 dopamine potentiation | potentiation, % at 10 µM | hit rate 0.34% among 340,000 | AID 485347, 2010;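 active = potentiation over 3 SD above the plate norm, cut at about 30% in these data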; note: 0% is about no effect
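Using a no-wash calcium dye in inducible, force-coupled HEK293 Trex cells expressing D2, we tracked fluorescence each second for 180 s after compound, then for 180 s after EC20 dopamine to detect augmented signalling.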
D2 PAM-2: Beta-Arrestin HTS for Positive Allosteric Modulators of the Human D2 Dopamine Receptor: Potentiators | D(2) dopamine receptor (Homo sapiens), P14416 | DiscoveRx D2 beta-arrestin cells, luminescence, 90 min; 100% = 57 uM dopamine signal | potentiation, % (test concentration not listed) | hit rate 0.23% among 360,000 | AID 624464, 2012; in the data active = potentiation above about 50%
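PathHunter beta-arrestin assay in DiscoveRx D2 cells. Compounds were added with an EC20 of dopamine (50 nM final) for 90 min at 37 deg C. Luminescence was read 1 h after detection reagent, with 57 uM dopamine as the EC100 control.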
* hit, by the source's call; ? = inconclusive; / = no result given. Hits are enriched below; roughly 2.4% of the tested compounds scored in any of these assays.

SMILES | D2 ag-1 | D2 antag | D2 ag-2 | D2 PAM-1 | D2 PAM-2
COc1ccc(-c2cc3ccccc3n2CC(O)CN2CCC(C)CC2)cc1 (centres undefined) | -8.0 | 81.3* | 0.1 | -25.5 | -12.5
Clc1ccc(-c2nnc(SCc3nc(-c4ccccc4)no3)o2)cc1 | -4.8 | 40.6* | 0.3 | -7.6 | -3.1
COc1cccc(CNC(=O)C(=O)NCC(c2ccc3c(c2)OCO3)N2CCOCC2)c1 (centres undefined) | / | / | 0.9 | 0.0 | /
Fc1cccc(-c2cc3nc4c(c(N5CCC6(CC5)OCCO6)n3n2)CCCC4)c1 | -4.5 | 4.7 | -2.0 | 32.2* | 1.1
CCN1CCN(Cc2ccc(NC(=O)c3ccc(C)c(NC(=O)c4c[nH]c5cc(C(F)(F)F)ccc5c4=O)c3)cc2C(F)(F)F)CC1 | -1.9 | 36.1* | -0.8 | -4.1 | 0.1
CC1CCc2c(sc(NC(=O)c3cc4nc(-c5ccc(Cl)cc5)cc(C(F)(F)F)n4n3)c2C#N)C1 (centres undefined) | / | / | 0.3 | -2.2 | /
CCOC(=O)C1(CCc2ccccc2)CCN(Cc2cnc(N(C)C)s2)CC1 | 0.9 | 50.5* | 8.6 | -20.2 | -15.9
COc1ccccc1CNC(=O)c1oc2c(c1C)-c1nn(Cc3ccc(Cl)cc3)cc1CC2 | / | / | -1.4 | -7.1 | /
CC1CC(C)CN(S(=O)(=O)c2ccc(NC(=O)C3CSC4(C)CCC(=O)N34)cc2)C1 (centres undefined) | -3.0 | -10.6 | -0.4 | 30.3* | -1.2
CN1CCN(C(c2ccccn2)c2cc(Cl)c3cccnc3c2O)CC1 (centres undefined) | -1.6 | -3.8 | 1.0 | 24.4 | -26.7
O=C(NC(=O)N1CCN(c2cccc(Cl)c2)CC1)c1ccc(Cl)cc1 | 5.5 | 56.8* | 4.3 | -17.2 | -28.7
Cc1cccc(NC(=O)COC(=O)c2cccc3c2C(=O)c2ccccc2C3=O)c1C | ? | -14.8 | 0.0 | -0.7 | 89.7*
CCN(CC)C(=O)CSc1nc2cc3c(cc2c(=O)n1Cc1ccc(C(=O)NCCc2ccc(OC)c(OC)c2)cc1)OCO3 | / | / | 0.1 | -5.6 | /
Cc1ccc(C(=O)Nc2ccc(C(F)(F)F)n(C)c2=O)cc1 | -5.6 | 7.0 | 0.1 | 31.7* | -2.1
CCNC(=S)N1CCN(CCN2C(=O)c3cccc4cccc(c34)C2=O)CC1 | 0.5 | 43.5* | -0.1 | 13.8 | 10.0
COc1ccccc1N1CCN(CC(O)COc2ccc3c(c2)CCC3)CC1 (centres undefined) | 1.6 | 80.2* | 23.2 | -19.5 | -33.6
COc1ccc(-c2csc(NC(=O)CN3C(=O)NC4(CCCC4)C3=O)n2)cc1 | 0.6 | 38.3* | 0.0 | -14.5 | 1.9
CCc1nc2ccc(C(=O)NCCOc3ccc(OC)cc3)cn2c1N(C=O)Cc1ccc(OC)cc1 | -6.3 | / | / | / | -6.8
Cc1cc(C(=O)COC(=O)c2cc(O)c3ccccc3c2O)c(C)n1CC1CCCO1 (centres undefined) | ? | 7.7 | 1.5 | -2.7 | 82.7*
CC(C)Oc1ccc(C(=O)Nc2nc3ccccc3[nH]2)cc1 | -3.1 | -1.9 | 0.8 | 105.2* | -0.4
CC(C)c1ccc(NC(=S)NC2CCN(Cc3ccccc3)CC2)cc1 | -1.6 | 51.8* | 1.0 | -20.1 | -40.6
CC1CCN(c2c([N+](=O)[O-])nn(-c3ccc4c(c3)OCCO4)[n+]2[O-])CC1 | 9.9 | -2.0 | 0.1 | 1.4 | 75.2*
CC1CCN(CCc2nc3cc(NS(=O)(=O)c4ccc(F)cc4)ccc3n2C)CC1 | -0.5 | 35.6* | -1.2 | / | -40.1
COc1ccc(NS(=O)(=O)c2cccc(C(=O)NCC(c3ccco3)N(C)C)c2)cc1 (centres undefined) | 0.1 | 36.5* | 0.3 | -13.4 | -39.9
COc1ccccc1CCNC(=O)c1ccc2c(c1)c(C)c(C)n2C | / | / | 0.1 | / | /
SMILES | D2 ag-1 | D2 antag | D2 ag-2 | D2 PAM-1 | D2 PAM-2
CN1CCN(S(=O)(=O)c2ccc(Oc3ccc(Br)cc3F)nc2)CC1 | -1.4 | 33.8* | -0.9 | 3.5 | 1.4
CCOC(=O)C1CCN(C(=O)CN(c2ccc3c(c2)OCO3)S(C)(=O)=O)CC1 | -2.3 | 45.3* | 0.7 | 1.3 | -16.3
COc1ccccc1C1SCCN1S(=O)(=O)c1ccccc1 (centres undefined) | -0.5 | / | / | / | -7.2
Cc1ccnn1CC(=O)N/N=C/c1cn[nH]c1-c1ccccc1 | -2.9 | 43.9* | 0.2 | 0.7 | 0.4
COc1ccc(CCNC(=O)c2noc3c2CCCC3)cc1OC | -0.8 | 42.2* | -0.1 | 1.8 | -13.4
CCOc1ccc(NC(=O)N2CCOc3ccccc32)cc1 | / | / | -0.5 | 5.0 | /
CNC[C@H](O)c1ccc(O)c(O)c1 | 62.8* | 25.0 | 4.8 | -18.1 | 79.3*
CC(=O)Nc1cc[n+](C(C)C(=O)c2ccccc2)cc1 (centres undefined) | -7.5 | 4.7 | 1.6 | -9.9 | -4.8
C/C(CCN1CCCCc2nc(C)c(C)cc21)=N\O[C@H](C)c1cn([C@H](CO)Cc2ccccc2)nn1 | / | -2.2 | -0.9 | 1.9 | /
O=c1onc(-c2ccc(Cl)cc2Cl)n1-c1cccnc1 | 59.9* | 5.1 | 0.4 | 11.7 | 59.3*
COc1ccc(NC(=O)Cn2nnc(-c3nc(-c4ccncc4)no3)c2N)cc1OC | / | / | 0.0 | 0.6 | /
COC(=O)C1=C(C)NC2=C(C1c1ccc(O)cc1)S(=O)(=O)c1ccccc12 (centres undefined) | -5.4 | -3.8 | 0.2 | -15.9 | -12.8
c1ccc(OCCN2CCN(C(c3ccccc3)c3ccccc3)CC2)cc1 | -1.0 | 46.0* | 0.6 | -15.5 | -2.2
O=C(CSc1n[nH]c(-c2ccccc2)n1)NCCc1ccccc1 | / | / | 0.1 | / | /
CC(=NNC(=S)N1CC2CCC(CC2)C1)c1cnccn1 | ? | / | / | / | 97.2*
CCc1ccc(CNC(=O)c2sc3ncccc3c2-n2c(C)ccc2C)cc1 | / | / | 6.6 | 1.3 | /
COc1ccc(OCC(=O)N2CCN(C(=O)c3cccc(F)c3)CC2)cc1 | -2.3 | -3.4 | -1.2 | -7.8 | -7.3
CCOC(=O)C(CC(=O)O)NCc1ccco1 (centres undefined) | -3.3 | 7.3 | 0.9 | 11.7 | -6.5
S=C(Nc1ccc(Cl)cc1)NC1CCN(Cc2ccccc2)CC1 | 0.3 | 69.4* | 5.6 | -22.3 | -30.6
O=S(=O)(NCCc1nnc2ccc(SCc3cccnc3)nn12)c1ccccc1 | -2.8 | -9.3 | 0.1 | 31.8* | -5.2
CCCc1ccc(OCc2ccc(C(=O)N3CCSCC3)o2)cc1 | 8.3 | 38.6* | -1.5 | 5.7 | -6.2
COc1ccccc1CNC(=O)c1cc(S(=O)(=O)N2CCCC2)cn1C | 0.0 | 36.6* | -0.3 | -0.5 | 1.9
